Experimental findings from PubChem BioAssay AID588855 (National Center for Advancing Translational Sciences (NCATS), 2011) are described below.

Structures are written as SMILES. The campaign covered roughly 410,000 compounds. About 5,000 (1.2%) were called active. A call without a number means that no potency is given here. Inconclusive results (about 13%) are left out. Calls follow the shape of the dose curve; as a rule, active = well fitted inhibition curve with a large enough effect; inconclusive = small, poorly fitted or top-dose-only effect; inactive = no such curve, though single readings can be large or run the other way. The full list was thinned out, with actives kept by preference.
Potency is read from the fitted curve at half-maximal effect.

The nature of the experiment: qHTS for Inhibitors of TGF-b. Also: nearly all actives have a fitted effect of over 65% in size. The settings on record: HepG2 CAGA-GFP TGF-b/SMAD3 reporter, GFP fluorescence, 18 h, TGF-beta stimulated, 500 pg/mL final; series mostly up to 46.1 µM. The source says: TGF-b is a main component in the TGF-b signaling pathway which plays diverse roles in cellular and development pathways. TGF-b is the mediated by the transcription factors Smads. Although the Smad-dependent pathway is the primary canonical TGF-b signaling node, TGF-b1 can also activate alternative signaling pathways, including those involving MAPK (ERK, JNK and p38). This interaction may mediate or enhance Smad-dependent responses, or can exert Smad-independent effects. The complexity of this signaling cascade allows the TGF-b superfamily to perform unique, overlapping or redundant functions. We believe that targeting the TGF-beta pathway at the Smad-transcription factor level may eliminate the consequences of disrupting the entire pathway and offer specificity without affecting other signaling pathways. Smad3 is the primary transducer of TGF-b's signals and Smad3 regulates many functions attributed to TGF-b signaling. We hypothesize that Smad3 inhibitors will selectively eliminate Smad3-specific TGF-beta signals without undesired off-target effects. We aim to identify Smad3-small molecule antagonists using a quantitative high throughput screening (qHTS) approach.
A high-throughput assay was developed to screen the NIH Molecular Libraries Small Molecule Repository (MLSMR). This is a cell based assay, where TGF-b is tagged with GFP. A counterscreen is run that looks at cytotoxicity (please see summary AID).
MH087449NIH Chemical Genomics Center [NCGC]
NIH Molecular Libraries Probe Centers Network [MLPCN]
Assay Submitter (PI): Sushil Rane, National Institute of […]
Suspensions of trypsinized HEPG2 CAGA-GFP cells were dispensed into white, tissue culture-treated, solid 1536-well plates at 5uL/well (1000 cells/well final concentration) in DMEM medium supplemented with 1% FBS. Plates were incubated at 37 degrees C for 2 hours, after which 23 nL of compounds or DMSO were delivered to each well using a pin tool. One uL of recombinant TGF-beta in DMEM (1% FBS) was then dispensed (500 pg/mL final concentration), and plates were incubated at 37 degrees C for 18 hours. The plates were measured on an Acumen eX3 Explorer plate reader for GFP fluorescence (ex488/em500-530). GFP values were calculated by determining the mean GFP fluorescence of individual cells, and compiling these values for each well to determine a total well GFP signal. The %Activity was determined from the corrected fluorescence values. A titration of the known TGF-B inhibitor SB431542 was included to monitor plate performance, while unstimulated HEPG2 (-TGF-B) control wells were used to normalize %Activity of identified inhibitors; unstimulated wells corresponded to 100%Activity (full inhibition), while stimulated cell controls (+DMSO) were used to normalize 0%Activity (no inhibition).
Concentration-response curves were fitted to the signals arising from the resulting fluorescence. The concentration-effect curves were then classified based on curve quality (r2), response magnitude and degree of measured activity, and compounds were subsequently categorized based on their curve class.
(In qHTS, concentration-response curves come from the screen itself.)
In the case of `O=C(NCCCN1CCOCC1)c1cc(-c2ccccc2F)no1`, the Potency result was “inactive”.
Next, `CC(C)[C@@H](NC(=O)OC(C)(C)C)C(=O)NCC1CCC(C(=O)N[C@@H](Cc2ccccc2)C(=O)O)CC1` (stereo not given in full): “inactive”; `Cc1cccc(NC(=O)C2CCN(C(=O)NC3CCCCC3)CC2)c1`: “inactive”; `COc1ccc(/C=C/C(=O)Nc2ccc(C)cc2)cc1S(=O)(=O)N1CCOCC1`: “inactive”.
Turning to `CCOC(=O)c1c(NC(=O)c2ccc(S(=O)(=O)N(CC)CC)cc2)sc2c1CCCCC2`, the Potency entry was “inactive”.
With `O=C(Nc1ccc2nc(SCCOc3ccccc3Cl)sc2c1)c1ccco1`, the Potency result was “inactive”.
For the compound `COc1ccc(CNC(=O)CCc2c(C)nn(-c3ccc(N4CCCC4)nn3)c2C)cc1`, the Potency entry is “inactive”.
The entry for `Cc1ccc(CNC(=O)CSc2c3c(nc4cc(Cl)ccc24)CCCC3)cc1` is “inactive”; for `NC(=O)Nc1ccc(/C=C/c2ccnc3ccccc23)cc1` it is “inactive”.
Next, `N=C1C(c2nc3ccccc3s2)=C(O)CN1NC(=O)c1ccc([N+](=O)[O-])cc1`: 7.08 µM (active); `O=C(Nc1ccc(Br)cn1)c1ccc([N+](=O)[O-])cc1Cl`: “inactive”; `Cc1ccc(S(=O)(=O)/N=C(\N)c2ccc(F)cc2)cc1`: “inactive”.
For `CCCCNC(=O)c1ccc2c(c1)NC(=O)C(C(C)C)N2` (stereo not given), the Potency result was “inactive”.
Regarding `COc1ccc(NC(=O)CSc2nc3ncccc3[nH]2)c(OC)c1`, the Potency result is “inactive”.
In the case of `CCCN(CCC)C(=O)Cn1c(=O)n(-c2ccc(Cl)cc2)c(=O)c2c3c(sc21)CCCCC3`, the Potency result was “inactive”.
Regarding `NC1=CC(=O)C(=O)c2cccnc21`, the Potency was 7.94 µM (active).
For the compound `O=C(CCC(=O)c1ccccc1)NCc1cccc(C(F)(F)F)c1`, the Potency result was “inactive”.
Consider `COc1ccc(C(=O)NCc2ccc(C)cc2)cc1S(=O)(=O)N1CCCC1`, for which the Potency result is “inactive”.
As to `Cc1ccc(CN2CCC(CNC(=O)c3cnn(-c4ccccc4Cl)c3C3CCN(C(=O)OC(C)(C)C)CC3)CC2)cc1`, the Potency is 15.8 µM (active).
Take `Cc1oc(C)c2c(=O)cc(-c3ccc4c(c3)OCO4)cc(OC(=O)c3ccc(Cl)cc3)c12`: the Potency result was “inactive”.
Consider `CN(NC(=O)c1ccccc1F)c1nc(C(F)(F)F)nc2ccccc12`, for which the Potency entry is “inactive”.
As for `COc1ccc(C(=O)Nc2nonc2-c2ccc(OC)c(OC)c2)cc1Cl`, the Potency result was “inactive”.
The entry for `Cc1nc2sc(C)c(C)n2c(=O)c1S(=O)(=O)NCCc1ccc(Cl)cc1` is “inactive”.
`O=C1C[C@@H](c2ccc3ccccc3c2)N1S(=O)(=O)c1ccccc1[N+](=O)[O-]`: the Potency result was “inactive”.
As for `Cc1ccc(NC(=O)CN2C(=O)CC(C)Sc3ccccc32)c(C)c1` (stereo not given), the Potency result was “inactive”.
Next, `CN(Cc1ccccc1)S(=O)(=O)c1nnc(NC(=O)c2ccccc2F)s1`: “inactive”; `COc1ccc(CNS(=O)(=O)c2ccc(-c3cnc(C4CC4)o3)cc2)cc1`: “inactive”; `CCN(CC)c1nc(C#N)nc(OC)n1`: “inactive”.
The figure for `O=S(=O)([N-]c1nc2ccccc2nc1-[n+]1ccc(Cc2ccccc2)cc1)c1ccc(Br)s1` is 2.82 µM (active).
With `CCOC(=O)c1cnc2c(C)cc(C)cc2c1Nc1ccc(N2CCOCC2)cc1`, the Potency result was “inactive”.
Turning to `CCOC(=O)c1sc(NC(=O)/C=C/c2ccc(C(C)C)cc2)c(C(=O)OCC)c1C`, the Potency entry was “inactive”.
`CCOc1ccc(CNC(=O)c2ccc3nc(CC)c(CC)nc3c2)cc1OC`: the Potency result is “inactive”.
For the compound `Nc1ccccc1N`, the Potency result was “inactive”.
Next, `O=C(O)C1CC=CC2CCN(C3CCCCC3)C(=O)C21` (stereo not given): “inactive”.
In the case of `CN(C)c1ccc(C=Nc2ccc(/C=C/c3ccnc4ccccc34)cc2)cc1`, the Potency entry is “inactive”.
As for `CCCCCCCCn1c2c(c(=N)c3c1CCC3)CCCC2`, the Potency is 8.91 µM (active).
Consider `CCOC(=O)c1[nH]c2ccccc2c1N=C(C)N(CC)CC`, for which the Potency result was “inactive”.
As for `CCN(CC)/[N+]([O-])=N/OCOC(=O)Cc1c(C)n(C(=O)c2ccc(Cl)cc2)c2ccc(OC)cc12`, the Potency entry was “inactive”.
Regarding `FC(F)(F)c1cccc(N/N=C/c2ccccc2)c1`, the Potency was 11.2 µM (active).
With `COc1ccc(C(=O)c2c3ccc([N+](=O)[O-])cc3[n+]([O-])n2CCCN)cc1`, the Potency was 8.91 µM (active).
With `CCOC(=O)Nc1ccc2c(c1)N(C(=O)CCCl)c1ccccc1[S@]2=O`, the Potency was 7.08 µM (active).
In the case of `COc1ccc(NC(=O)CN2C(=O)NC(C)(c3ccccc3)C2=O)cn1` (stereo not given), the Potency entry is “inactive”.
As to `COc1ccccc1N1CCN(C2C(=O)c3ccccc3N2C(C)=O)CC1` (stereo not given), the Potency entry is “inactive”.
For the compound `CS(=O)c1ccc(/C=C2\C=Cc3ccccc32)cc1` (stereo not given), the Potency entry was “inactive”.
Consider `CCOc1ccccc1N(CC)C(=O)Nc1cn(C)c(=O)c2ccccc12`, for which the Potency result is “inactive”.
Turning to `N=C1C(c2nc3ccccc3[nH]2)=C(O)CN1NC(=O)c1c[nH]c2ccccc12`, the Potency result was “inactive”.
As to `Cc1ccccc1CS(=O)(=O)CC1Nc2ccc(C(=O)NCc3ccc(Cl)cc3)cc2NC1=O` (stereo not given), the Potency result is “inactive”.
Regarding `Cc1cccc(NC(=O)c2nc(S(=O)(=O)Cc3ccccc3)ncc2Cl)c1`, the Potency is 3.98 µM (active).
In the case of `CC(C)N1CCC(=NNc2ccc([N+](=O)[O-])cc2S(=O)(=O)N2CCOCC2)CC1`, the Potency is 11.2 µM (active).
As to `Cc1ccc(C(=O)/C=C/Nc2ccc(S(=O)(=O)Nc3onc(C)c3C)cc2)cc1`, the Potency result is “inactive”.
